# Experimental data reported in PubChem BioAssay (EPA / NIEHS).
# The source made the active and inactive calls. Rule for the calls: active = hit-call score of the fitted dose curve at least 0.9, where 1 is the maximum; inactive = score below 0.9.
# Experiments:
# [1] = ATG_GLI_CIS: Attagene CIS-FACTORIAL HepG2 Assay for human Zinc Finger Protein GLI1 (AID 2282945); conditions: HepG2, Attagene cis-factorial reporter mRNA, GLI element; actives raise or lower the signal
# In short: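 HepG2 cells transiently transfected with cis-promoter multiplexed reporter units report endogenous transcription factor activity. After 24 h chemical exposure, reporter mRNA was quantified by RT-PCR, 6-FAM labelling, HpaI digestion and capillary electrophoresis, with bidirectional fitting against DMSO.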
# [2] = molecular target: Bile acid receptor (Homo sapiens) (UniProt Q96RI1); test: ATG_IR1_CIS: Attagene CIS-FACTORIAL HepG2 Assay for human Nuclear Receptor Subfamily 1 Group H Member 4 (NR1H4), IR1 submotif (AID 2282946); conditions: IR1 reporter transcription, actives raise or lower the signal
# In short: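 Transient MRTU transfection, HepG2; 24 h dosing; RNA → RT-PCR → 6-FAM primer extension → HpaI digest → capillary electrophoresis fluorescence. Gain/loss of signal fitted relative to DMSO.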
# [3] = ATG_GRE_CIS: Attagene CIS-FACTORIAL HepG2 Assay for human Glucocorticoid Response Elements (GRE) (AID 2282947); conditions: HepG2 GRE cis-reporter, Attagene multiplex mRNA; actives raise or lower the signal
# In short: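 Following 24 h chemical exposure of transiently transfected HepG2 cells, total RNA was reverse-transcribed and reporter cDNA amplified, fluorescently labelled and sized by capillary electrophoresis. Signal gain or loss was fitted relative to DMSO vehicle.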
# [4] = ATG_ISRE_CIS: Attagene CIS-FACTORIAL HepG2 Assay for human Interferon Regulatory Factor 1 (IRF1) binding to an Interferon-Stimulated Response Element (ISRE) (AID 2282948); conditions: HepG2 ISRE cis-reporter (Attagene), mRNA transcription readout; actives raise or lower the signal
# In short: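 Cell-based cis-reporter assay; HepG2; 24 h exposure; reporter mRNA by RT-PCR plus capillary electrophoresis fluorescence; activity in either direction scored relative to DMSO.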
# [5] = ATG_M_32_CIS: Attagene CIS-FACTORIAL HepG2 Assay for M32 Transcription Factor (Internal Marker) (AID 2282949); conditions: HepG2 Attagene cis-factorial M32 reporter, mRNA; actives raise or lower the signal;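 note: background control marker of the multiplexed CIS panel rather than a real target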
# In short: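 Fluorescent capillary electrophoresis peaks of HpaI-digested, FAM-labelled RT-PCR reporter products give the signal. Source: transiently transfected human liver HepG2 cells, 24 h after chemical dosing; bidirectional fitting against DMSO.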
# [6] = ATG_M_06_CIS: Attagene CIS-FACTORIAL HepG2 Assay for M06 Transcription Factor (Internal Marker) (AID 2282950); conditions: HepG2 Attagene CIS-FACTORIAL M06 internal marker reporter; actives raise or lower the signal
# In short: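 Steps: transfect HepG2 with multiplexed cis-element reporter constructs; dose chemical 24 h; extract RNA with DNase treatment; reverse-transcribe, PCR-amplify, 6-FAM label, HpaI digest; separate fragments by capillary electrophoresis. Activity fitted both directions versus DMSO.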
# [7] = molecular target: Hypoxia-inducible factor 1-alpha (Homo sapiens) (UniProt Q16665); test: ATG_HIF1a_CIS: Attagene CIS-FACTORIAL HepG2 Assay for human Hypoxia Inducible Factor 1 (HIF1A) (AID 2282951); conditions: HepG2 Attagene cis-factorial HIF1a reporter transcription; actives raise or lower the signal
# In short: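 HepG2, transient cis-reporter library, 24 h dosing. RNA → RT (oligo dT) → PCR → 6-FAM primer extension → HpaI → CE. Bidirectional curve fit vs DMSO.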
# [8] = molecular target: Heat shock factor protein 1 (Homo sapiens) (UniProt Q00613); test: ATG_HSE_CIS: Attagene CIS-FACTORIAL HepG2 Assay for human Heat Shock Transcription Factor 1 (HSE) (AID 2282953); conditions: HepG2 HSE cis-reporter, Attagene RNA transcription; actives raise or lower the signal
# In short: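 Cells were transfected with cis-element-driven reporter constructs, dosed for 24 h, then total RNA was reverse-transcribed and reporter cDNA amplified, FAM-labelled and digested with HpaI. Fragments were resolved by capillary electrophoresis; gain or loss was fitted against DMSO.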
# [9] = ATG_MRE_CIS: Attagene CIS-FACTORIAL HepG2 Assay for human Metal Responsive Element (MRE) (AID 2282954); conditions: HepG2 MRE cis-reporter transcription, Attagene multiplex; actives raise or lower the signal
# In short: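 Step one: transfect HepG2 with cis-regulated reporter units. Step two: dose 24 h. Step three: isolate RNA, RT-PCR, 6-FAM label, HpaI digest, capillary electrophoresis. Fit bidirectionally to DMSO.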
# [10] = ATG_PBREM_CIS: Attagene CIS-FACTORIAL HepG2 Assay for human Phenobarbital-responsive Enhancer Module (PBREM) (AID 2282955); conditions: HepG2 PBREM cis-reporter, Attagene multiplexed transcription; actives raise or lower the signal
# In short: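 HepG2, transient MRTU transfection, 24 h dosing; RNA → oligo(dT) RT → PCR → 6-FAM extension → HpaI → CE. Bidirectional fit vs DMSO.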
# [11] = molecular target: Paired box protein Pax-6 (Homo sapiens) (UniProt P26367); test: ATG_Pax6_CIS: Attagene CIS-FACTORIAL HepG2 Assay for human Paired Box 6 (PAX6) (AID 2282956); conditions: HepG2 CIS-FACTORIAL PAX6 reporter transcription, RNA readout; actives raise or lower the signal
# In short: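 Multiplexed cis-reporter HepG2 system; 24 h treatment; reporter mRNA read by RT-PCR/CE fluorescence; bidirectional fit vs DMSO.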
# [12] = ATG_PXRE_CIS: Attagene CIS-FACTORIAL HepG2 Assay for human Pregnane X Receptor Element (PXRE) (AID 2282957); conditions: HepG2 Attagene CIS-FACTORIAL PXRE reporter, mRNA; actives raise or lower the signal
# In short: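 Multiplexed cis-reporter assay in transiently transfected human HepG2 cells; 24 h chemical exposure. Reporter transcripts quantified by RT-PCR with fluorescent labeling and capillary electrophoresis.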
# [13] = ATG_PPRE_CIS: Attagene CIS-FACTORIAL HepG2 Assay for human Peroxisome Proliferator-activated Response Element (PPRE) (AID 2282958); conditions: HepG2 PPRE cis-element reporter, Attagene transcription factor profiling; actives raise or lower the signal
# In short: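 Transcript-level reporter induction in transfected HepG2 cells after 24 h chemical exposure, quantified by fluorescence from RT-PCR products separated by capillary electrophoresis.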
# [14] = ATG_RORE_CIS: Attagene CIS-FACTORIAL HepG2 Assay for human RAR-related Orphan Receptor Element (RORE) (AID 2282959); conditions: HepG2 Attagene cis-factorial RORE reporter, mRNA; actives raise or lower the signal
# In short: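 Multiplexed reporter assay measuring mRNA induction from a cis promoter element in transiently transfected HepG2 cells after 24 h treatment. Detection via RT-PCR and capillary electrophoresis fluorescence; DMSO serves as baseline.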
# [15] = ATG_Sox_CIS: Attagene CIS-FACTORIAL HepG2 Assay for human SRY-box transcription factor (SOX) (AID 2282960); conditions: HepG2 Attagene cis-factorial SOX reporter, mRNA; actives raise or lower the signal
# In short: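 Cells were transfected with reporter constructs under cis-regulatory promoters, then exposed to chemicals for 24 h. Reporter transcripts were quantified by fluorescence after RT-PCR and capillary electrophoresis; activity was fitted in both directions against DMSO.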
# [16] = molecular target: Transcription factor Sp1 (Homo sapiens) (UniProt P08047); test: ATG_Sp1_CIS: Attagene CIS-FACTORIAL HepG2 Assay for human Specificity Protein 1 (Sp1) (AID 2282961); conditions: HepG2 Sp1 cis-reporter transcription, actives raise or lower the signal
# In short: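 Measures mRNA induction of an Sp1-linked reporter in HepG2 cells 24 h post-dosing. Multiplexed reporters read by RT-PCR and capillary electrophoresis; DMSO serves as negative control and baseline.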
# [17] = ATG_SREBP_CIS: Attagene CIS-FACTORIAL HepG2 Assay for human Sterol Regulatory Element Binding (SREBP) (AID 2282962); conditions: HepG2 Attagene cis-factorial SREBP reporter, mRNA; actives raise or lower the signal
# In short: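 mRNA induction of transfected cis-promoter reporters in HepG2 cells, 24 h post-dose. Detection: RT-PCR with 6-FAM-labelled products, HpaI digest, capillary electrophoresis. DMSO served as negative control and baseline.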
# [18] = molecular target: Signal transducer and activator of transcription 3 (Homo sapiens) (UniProt P40763); test: ATG_STAT3_CIS: Attagene CIS-FACTORIAL HepG2 Assay for human Signal Transducer and Activator of Transcription 3 (STAT3) (AID 2282963); conditions: HepG2, Attagene cis-factorial STAT3 reporter transcription; actives raise or lower the signal
# In short: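 Transcript-level reporter assay. HepG2 transient MRTU transfection, 24 h exposure, fluorescence detection after RT-PCR and CE; DMSO baseline.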
# [19] = ATG_TA_CIS: Attagene CIS-FACTORIAL HepG2 Assay for human TA Basal Promoter (AID 2282964); conditions: HepG2 Attagene CIS-factorial TA basal promoter reporter; actives raise or lower the signal
# In short: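 Steps: transfect HepG2 with MRTUs; dose 24 h; isolate RNA, DNase-treat, reverse-transcribe; PCR and FAM-label reporter cDNA; digest with HpaI 2h at 37 C; run capillary electrophoresis. Activity fitted both directions against DMSO.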
# [20] = molecular target: Hepatocyte nuclear factor 6 (Homo sapiens) (UniProt Q9UBC0); test: ATG_HNF6_CIS: Attagene CIS-FACTORIAL HepG2 Assay for human Hepatocyte Nuclear Factor 6 (HNF6) (AID 2282952); conditions: HepG2 Attagene cis-factorial HNF6 reporter transcription; actives raise or lower the signal
# In short: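 Cells are HepG2 carrying transiently transfected cis-promoter reporter units. Treatment lasts 24 h, after which reporter transcripts are reverse-transcribed, amplified, FAM-labelled and sized by capillary electrophoresis. DMSO serves as baseline.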
# Sequence of Heat shock factor protein 1 (Homo sapiens) (Q00613 whole entry, looked up, the tested form may be a part): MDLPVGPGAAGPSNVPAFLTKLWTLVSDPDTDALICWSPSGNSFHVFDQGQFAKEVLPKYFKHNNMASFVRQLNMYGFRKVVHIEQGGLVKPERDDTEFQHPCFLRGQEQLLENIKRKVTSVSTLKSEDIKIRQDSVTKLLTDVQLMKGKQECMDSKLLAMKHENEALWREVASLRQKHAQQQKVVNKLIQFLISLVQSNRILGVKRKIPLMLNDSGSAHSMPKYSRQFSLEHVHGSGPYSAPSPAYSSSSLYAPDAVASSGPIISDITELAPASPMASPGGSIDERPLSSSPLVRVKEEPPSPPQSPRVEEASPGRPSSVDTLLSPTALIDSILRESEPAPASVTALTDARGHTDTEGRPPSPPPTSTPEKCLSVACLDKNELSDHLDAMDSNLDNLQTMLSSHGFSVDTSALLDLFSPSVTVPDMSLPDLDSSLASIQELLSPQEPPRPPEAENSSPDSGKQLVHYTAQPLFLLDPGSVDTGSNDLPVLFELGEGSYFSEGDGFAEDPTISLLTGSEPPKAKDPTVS
# Sequence of Paired box protein Pax-6 (Homo sapiens) (P26367 whole entry, looked up): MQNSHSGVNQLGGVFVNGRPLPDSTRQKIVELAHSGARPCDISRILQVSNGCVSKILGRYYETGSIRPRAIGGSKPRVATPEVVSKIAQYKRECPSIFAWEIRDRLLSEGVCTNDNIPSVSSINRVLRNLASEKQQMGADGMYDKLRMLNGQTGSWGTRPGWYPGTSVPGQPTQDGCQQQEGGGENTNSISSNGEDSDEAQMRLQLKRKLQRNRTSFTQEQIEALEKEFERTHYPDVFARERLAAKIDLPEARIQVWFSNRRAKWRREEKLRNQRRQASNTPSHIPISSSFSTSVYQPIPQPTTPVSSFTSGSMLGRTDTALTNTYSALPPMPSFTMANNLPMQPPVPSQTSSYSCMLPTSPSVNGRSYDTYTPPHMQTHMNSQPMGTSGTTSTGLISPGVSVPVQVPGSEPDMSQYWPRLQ
# Sequence of Hypoxia-inducible factor 1-alpha (Homo sapiens) (Q16665 whole entry, looked up): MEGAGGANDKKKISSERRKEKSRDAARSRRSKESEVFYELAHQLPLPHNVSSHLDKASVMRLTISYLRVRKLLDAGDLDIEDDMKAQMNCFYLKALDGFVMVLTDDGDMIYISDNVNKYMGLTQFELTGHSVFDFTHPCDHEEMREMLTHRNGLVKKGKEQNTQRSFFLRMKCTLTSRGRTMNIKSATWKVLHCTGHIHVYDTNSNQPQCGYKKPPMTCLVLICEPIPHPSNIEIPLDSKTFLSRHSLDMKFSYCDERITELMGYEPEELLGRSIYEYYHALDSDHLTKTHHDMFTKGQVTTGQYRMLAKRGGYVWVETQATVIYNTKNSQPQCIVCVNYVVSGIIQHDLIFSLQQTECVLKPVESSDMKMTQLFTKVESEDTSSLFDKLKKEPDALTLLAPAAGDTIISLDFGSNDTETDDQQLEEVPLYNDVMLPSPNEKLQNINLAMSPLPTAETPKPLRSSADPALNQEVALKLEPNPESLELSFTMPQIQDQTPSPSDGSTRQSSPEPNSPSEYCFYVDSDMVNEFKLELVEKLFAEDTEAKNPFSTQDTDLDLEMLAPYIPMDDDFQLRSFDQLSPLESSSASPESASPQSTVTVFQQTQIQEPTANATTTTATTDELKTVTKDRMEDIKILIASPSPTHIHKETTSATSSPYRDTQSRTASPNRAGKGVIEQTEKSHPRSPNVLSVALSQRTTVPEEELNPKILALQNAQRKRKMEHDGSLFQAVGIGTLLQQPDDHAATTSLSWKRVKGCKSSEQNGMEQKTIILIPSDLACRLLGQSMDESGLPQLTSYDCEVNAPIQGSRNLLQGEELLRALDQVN
# Sequence of Transcription factor Sp1 (Homo sapiens) (P08047 whole entry, looked up): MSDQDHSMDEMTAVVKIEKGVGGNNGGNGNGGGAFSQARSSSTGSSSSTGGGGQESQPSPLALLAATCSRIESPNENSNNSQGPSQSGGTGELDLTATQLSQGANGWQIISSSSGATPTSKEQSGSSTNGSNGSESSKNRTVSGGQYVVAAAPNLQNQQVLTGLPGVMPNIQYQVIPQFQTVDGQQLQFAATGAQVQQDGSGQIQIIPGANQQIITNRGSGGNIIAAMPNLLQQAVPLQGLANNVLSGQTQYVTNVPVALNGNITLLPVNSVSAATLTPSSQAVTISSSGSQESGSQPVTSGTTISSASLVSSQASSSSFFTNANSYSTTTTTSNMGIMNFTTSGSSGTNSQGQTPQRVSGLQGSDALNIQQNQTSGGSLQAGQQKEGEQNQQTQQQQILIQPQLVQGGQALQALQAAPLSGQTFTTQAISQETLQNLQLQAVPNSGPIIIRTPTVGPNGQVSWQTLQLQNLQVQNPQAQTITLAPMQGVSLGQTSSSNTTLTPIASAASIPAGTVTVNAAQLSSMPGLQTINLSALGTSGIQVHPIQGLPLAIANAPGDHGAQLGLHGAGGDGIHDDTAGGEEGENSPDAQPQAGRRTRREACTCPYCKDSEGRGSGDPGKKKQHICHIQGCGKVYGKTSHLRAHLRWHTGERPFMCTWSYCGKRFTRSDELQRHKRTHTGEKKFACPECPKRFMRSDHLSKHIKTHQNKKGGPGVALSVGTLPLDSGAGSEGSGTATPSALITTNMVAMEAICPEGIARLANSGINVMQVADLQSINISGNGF
# Sequence of Signal transducer and activator of transcription 3 (Homo sapiens) (P40763 whole entry, looked up): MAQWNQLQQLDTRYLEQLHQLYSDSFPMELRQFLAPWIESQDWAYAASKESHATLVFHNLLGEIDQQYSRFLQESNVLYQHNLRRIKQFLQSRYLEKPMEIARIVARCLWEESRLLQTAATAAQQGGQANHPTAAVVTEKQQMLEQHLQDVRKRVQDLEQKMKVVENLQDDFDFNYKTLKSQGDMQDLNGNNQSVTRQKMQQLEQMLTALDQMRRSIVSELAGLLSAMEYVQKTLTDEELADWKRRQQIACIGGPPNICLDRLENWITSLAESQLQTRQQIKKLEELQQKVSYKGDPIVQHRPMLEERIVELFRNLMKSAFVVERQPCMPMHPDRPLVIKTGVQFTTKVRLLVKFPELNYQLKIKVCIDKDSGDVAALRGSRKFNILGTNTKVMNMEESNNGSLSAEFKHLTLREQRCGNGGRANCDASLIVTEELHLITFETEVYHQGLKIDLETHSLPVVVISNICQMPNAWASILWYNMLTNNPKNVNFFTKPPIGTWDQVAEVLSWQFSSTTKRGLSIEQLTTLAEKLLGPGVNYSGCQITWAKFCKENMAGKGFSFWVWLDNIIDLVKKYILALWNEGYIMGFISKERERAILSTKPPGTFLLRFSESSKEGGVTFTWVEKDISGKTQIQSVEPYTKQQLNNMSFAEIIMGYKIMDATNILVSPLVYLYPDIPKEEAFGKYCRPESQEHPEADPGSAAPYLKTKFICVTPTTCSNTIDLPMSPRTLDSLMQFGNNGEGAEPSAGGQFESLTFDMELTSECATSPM
# Sequence of Bile acid receptor (Homo sapiens) (Q96RI1 whole entry, looked up): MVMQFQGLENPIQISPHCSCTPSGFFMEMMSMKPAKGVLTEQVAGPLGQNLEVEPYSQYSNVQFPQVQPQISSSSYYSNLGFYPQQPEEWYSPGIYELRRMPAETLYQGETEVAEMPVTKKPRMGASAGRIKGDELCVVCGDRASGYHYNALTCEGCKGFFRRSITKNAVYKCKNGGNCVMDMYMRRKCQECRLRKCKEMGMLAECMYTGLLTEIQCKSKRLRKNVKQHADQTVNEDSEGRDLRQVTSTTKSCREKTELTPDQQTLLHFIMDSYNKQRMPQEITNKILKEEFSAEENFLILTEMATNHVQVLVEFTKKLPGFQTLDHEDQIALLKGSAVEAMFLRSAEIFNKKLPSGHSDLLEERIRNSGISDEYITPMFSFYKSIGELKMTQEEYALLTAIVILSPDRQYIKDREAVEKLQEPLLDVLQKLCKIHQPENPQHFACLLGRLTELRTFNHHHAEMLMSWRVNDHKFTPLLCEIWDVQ
# Sequence of Hepatocyte nuclear factor 6 (Homo sapiens) (Q9UBC0 whole entry, looked up): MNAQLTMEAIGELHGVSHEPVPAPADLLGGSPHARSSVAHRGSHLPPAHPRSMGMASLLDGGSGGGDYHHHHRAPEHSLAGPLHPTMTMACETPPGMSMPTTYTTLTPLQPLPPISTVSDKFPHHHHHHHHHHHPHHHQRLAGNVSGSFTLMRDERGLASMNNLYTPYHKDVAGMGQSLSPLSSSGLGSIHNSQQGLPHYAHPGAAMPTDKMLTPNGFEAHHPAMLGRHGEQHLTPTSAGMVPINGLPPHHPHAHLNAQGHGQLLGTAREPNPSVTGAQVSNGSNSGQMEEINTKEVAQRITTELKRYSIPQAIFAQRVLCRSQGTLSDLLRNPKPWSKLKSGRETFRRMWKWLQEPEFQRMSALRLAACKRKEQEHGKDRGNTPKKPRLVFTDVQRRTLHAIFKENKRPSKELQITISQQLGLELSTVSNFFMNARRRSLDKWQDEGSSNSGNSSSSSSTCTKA
compound,measurement,setting,value
N#Cc1cc([N+](=O)[O-])ccc1N,outcome,[1],inactive
same,outcome,[2],inactive
same,outcome,[3],inactive
same,outcome,[4],inactive
same,outcome,[5],inactive
same,outcome,[6],inactive
same,outcome,[7],inactive
same,outcome,[8],inactive
same,outcome,[9],inactive
same,outcome,[10],inactive
same,outcome,[11],inactive
same,outcome,[12],inactive
same,outcome,[13],inactive
same,outcome,[14],inactive
same,outcome,[15],inactive
same,outcome,[16],inactive
same,outcome,[17],inactive
same,outcome,[18],inactive
same,outcome,[19],inactive
Nc1ccc([N+](=O)[O-])cc1Cl,outcome,[1],inactive
same,outcome,[2],inactive
same,outcome,[3],inactive
same,outcome,[4],inactive
same,outcome,[5],inactive
same,outcome,[6],inactive
same,outcome,[7],inactive
same,outcome,[20],inactive
same,outcome,[8],inactive
same,outcome,[9],inactive
same,outcome,[11],inactive
same,AC50,[12],67.3 µM (active)
same,outcome,[13],inactive
same,outcome,[14],inactive
same,outcome,[15],inactive
same,outcome,[16],inactive
same,outcome,[17],inactive
same,outcome,[18],inactive
same,outcome,[19],inactive
CCOP(=S)(OCC)SCn1nnc2ccccc2c1=O,outcome,[1],inactive
same,outcome,[2],inactive
same,outcome,[3],inactive
same,outcome,[4],inactive
same,outcome,[5],inactive
same,outcome,[6],inactive
same,outcome,[7],inactive
same,outcome,[20],inactive
same,AC50,[8],166 µM (active)
same,AC50,[9],78.5 µM (active)
same,outcome,[11],inactive
same,AC50,[12],0.673 µM (active)
same,outcome,[13],inactive
same,outcome,[14],inactive
same,outcome,[15],inactive
same,outcome,[16],inactive
same,outcome,[17],inactive
same,outcome,[18],inactive
same,outcome,[19],inactive
OCC(F)(F)OC(F)(F)C(F)(F)OC(F)(F)C(F)(F)OC(F)(F)CO,outcome,[1],inactive
same,outcome,[2],inactive
same,outcome,[3],inactive
same,outcome,[4],inactive
same,outcome,[5],inactive
same,outcome,[6],inactive
same,outcome,[7],inactive
same,outcome,[8],inactive
same,outcome,[9],inactive
same,outcome,[10],inactive
same,outcome,[11],inactive
same,AC50,[12],13.9 µM (active)
same,outcome,[13],inactive
same,outcome,[14],inactive
same,outcome,[15],inactive
same,outcome,[16],inactive
same,outcome,[17],inactive
same,outcome,[18],inactive
same,outcome,[19],inactive
CO/N=C(/C(=O)OC)c1ccccc1COc1ccccc1C,outcome,[1],inactive
same,outcome,[2],inactive
same,outcome,[3],inactive
same,outcome,[4],inactive
same,outcome,[5],inactive
same,outcome,[6],inactive
same,AC50,[7],100 µM (active)
same,outcome,[20],inactive
same,AC50,[8],150 µM (active)
same,AC50,[9],100 µM (active)
same,AC50,[11],70.1 µM (active)
same,AC50,[12],4.57 µM (active)
same,AC50,[14],36.5 µM (active)
same,outcome,[15],inactive
same,outcome,[16],inactive
same,outcome,[17],inactive
same,outcome,[18],inactive
same,outcome,[19],inactive
COP(=O)(CCC(=O)NCO)OC,outcome,[1],inactive
same,outcome,[2],inactive
same,outcome,[3],inactive
same,outcome,[4],inactive
same,outcome,[5],inactive
same,outcome,[6],inactive
same,outcome,[7],inactive
same,outcome,[20],inactive
same,outcome,[8],inactive
same,outcome,[9],inactive
same,outcome,[11],inactive
same,outcome,[12],inactive
same,outcome,[13],inactive
same,outcome,[14],inactive
same,outcome,[15],inactive
same,outcome,[16],inactive
same,outcome,[17],inactive
same,outcome,[18],inactive
same,outcome,[19],inactive
CC1(C)CN=C(NN=C(/C=C/c2ccc(C(F)(F)F)cc2)/C=C/c2ccc(C(F)(F)F)cc2)NC1,outcome,[1],inactive
same,AC50,[2],6.99 µM (active)
same,outcome,[3],inactive
same,AC50,[4],18.4 µM (active)
same,AC50,[5],17.4 µM (active)
same,outcome,[6],inactive
same,outcome,[7],inactive
same,AC50,[8],18 µM (active)
same,AC50,[9],6.34 µM (active)
same,outcome,[10],inactive
same,outcome,[11],inactive
same,AC50,[12],4.77 µM (active)
same,AC50,[13],3.92 µM (active)
same,outcome,[14],inactive
same,AC50,[15],15.4 µM (active)
same,AC50,[16],16.6 µM (active)
same,AC50,[17],19.7 µM (active)
same,AC50,[18],20.2 µM (active)
same,AC50,[19],3.76 µM (active)
